Reference: PubChem BioAssay
Activity calls are given as the source filed them.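 The calls were made as follows, unless noted: active = inhibition of the reporter signal at or above 50%; inactive = inhibition below 50%.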

Experiments:
[1] = inhibitors of TNFa-induced NFkB p65 translocation, primary screen, imaging, HUVEC, MLSMR starter and 10KST1 sets (AID 438;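 active = inhibition above 20% together with a positive visual image hit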;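 also: compound added about 3h40 before a 20 min TNFalpha stimulation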;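 as to inhibition: signal is the nuclear over cytoplasmic p65 intensity ratio per well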); settings: HUVEC TNFa-induced p65 nuclear translocation; cell count: measured here: nuclei count (cytotoxicity indicator), at 2.08 µM; inhibition: at 2 µM, stronger effect = higher value, 0% TNFa-plus-vehicle, 100% no-TNFa wells
[2] = reduction of polyQ htt aggregates in cells – imaging, exon1htt(103Q)mCFP cells, high-content imaging, primary screen (AID 483;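 active = visual image review flags a hit and inhibition of aggregation exceeds 20%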;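 also: compound exposure lasted 3 days before fixation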;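 as to nuclei count: percent of the per-plate median nuclei count of sample wells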); settings: exon1htt(103Q)mCFP cell line, aggregate imaging, at 2 µM; inhibition of aggregation: stronger effect = higher value; nuclei count: measured here: cell count, toxicity
[3] = endothelial E-selectin expression blockers – imaging, HUVEC, immunofluorescence, MLSMR starter and 10KST1 sets, primary screen (AID 487;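 active = visually confirmed hit in the image check and inhibition above 20%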;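 as to inhibition: signal is fraction of cell area covered by stained E-selectin grains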;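 as to nuclei count: 100% = median nuclei count of all wells on the same plate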); settings: HUVEC TNFalpha-induced E-selectin immunofluorescence imaging, at 2 µM; inhibition: stronger effect = higher value; nuclei count: measured here: cell number, toxicity
[4] = molecular target: Voltage-gated potassium channel subunit beta-2 (Rattus norvegicus) (UniProt P62483); assay: inhibitors of rat Kvbeta2 reductase activity – biochemical, NADPH fluorescence, primary screen (AID 622;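 active = fluorescence slope higher than the sample average by over 3 SD, cut at about -0.22 in these data, passing the limit was not always enough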;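 also: slope of raw intensity against log time taken from 70 to 1610 s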); settings: recombinant KvBeta, 4-cyanobenzaldehyde reduction, at 10 µM, stronger effect = higher value
[5] = molecular target: Voltage-gated potassium channel subunit beta-2 (Rattus norvegicus) (UniProt P62483); assay: enhancers of rat Kvbeta2 NADPH turnover – biochemical, NADPH fluorescence, primary screen (AID 623;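 active = NADPH fluorescence slope more negative than the mean of all samples by about 3 SD, 99.7% confidence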;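 also: fluorescence intensity change per second fitted from 20 to 320 s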); settings: Recombinant KvBeta, NADPH fluorescence decrease slope, 10 min; at 10 µM; stronger effect = lower value
[6] = molecular target: Alpha-2C adrenergic receptor (Homo sapiens) (UniProt P18825); assay: compounds altering alpha2C-coupled GIRK flux – cell-based, HEK293 alpha2C/GIRK1/2, thallium flux, primary screen (AID 624;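 active = fluorescence slope after compound addition differing from the mean of all screened samples at 99.7% confidence, in either direction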;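 also: slope of fluorescence ratio to pre-addition baseline per second over 15 to 24 s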); settings: thallium flux BTC fluorescence, at 10 µM, actives lie on both sides
[7] = blockers of RIG-like receptor reporter activation – cell-based, Sendai virus stimulus, luciferase, 10K MLSCN set, TLR/RLR signaling modifier project, primary screen (AID 602276;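 active = inhibition at or above 50% at 10 µM; inactive = inhibition below 50%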;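 also: firefly luciferase from ISG56 promoter only with Renilla not read in this screen; 0% = Sendai virus plus DMSO and 100% = medium plus DMSO without virus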); settings: HEK293 RL24 IRF3 luciferase reporter, at 10 µM, stronger effect = higher value
[8] = TLR3 IRF3 reporter activation blockers – cell-based, poly I:C stimulus, luciferase, 10K MLSCN set, primary screen (AID 602277); settings: HEK293-TLR3 RL24 IRF3 luciferase reporter, at 10 µM, stronger effect = higher value

Alpha-2C adrenergic receptor (Homo sapiens), sequence (P18825 whole entry, looked up): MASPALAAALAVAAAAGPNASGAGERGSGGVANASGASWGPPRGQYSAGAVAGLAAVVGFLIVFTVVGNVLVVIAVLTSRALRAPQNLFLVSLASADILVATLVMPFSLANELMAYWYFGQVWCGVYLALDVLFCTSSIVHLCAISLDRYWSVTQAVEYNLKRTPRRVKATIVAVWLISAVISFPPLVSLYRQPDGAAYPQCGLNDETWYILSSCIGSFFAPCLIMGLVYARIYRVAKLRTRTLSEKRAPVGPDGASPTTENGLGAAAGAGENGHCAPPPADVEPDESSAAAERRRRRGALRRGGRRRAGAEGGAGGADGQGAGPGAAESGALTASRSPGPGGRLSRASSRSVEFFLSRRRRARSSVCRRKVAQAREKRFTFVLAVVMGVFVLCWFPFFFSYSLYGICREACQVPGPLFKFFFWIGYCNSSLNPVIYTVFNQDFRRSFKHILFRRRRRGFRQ
Voltage-gated potassium channel subunit beta-2 (Rattus norvegicus), sequence (P62483 whole entry, looked up): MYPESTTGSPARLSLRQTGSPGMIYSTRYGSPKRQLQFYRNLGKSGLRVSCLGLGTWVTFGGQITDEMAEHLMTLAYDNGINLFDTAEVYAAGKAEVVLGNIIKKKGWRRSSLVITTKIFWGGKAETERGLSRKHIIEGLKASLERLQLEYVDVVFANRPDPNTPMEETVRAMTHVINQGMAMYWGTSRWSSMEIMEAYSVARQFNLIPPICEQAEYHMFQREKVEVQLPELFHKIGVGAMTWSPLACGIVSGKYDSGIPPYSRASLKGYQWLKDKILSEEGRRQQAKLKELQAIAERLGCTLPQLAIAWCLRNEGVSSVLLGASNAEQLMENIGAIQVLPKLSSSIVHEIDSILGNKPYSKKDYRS

| Compound | cell count [1] | inhibition [1] | inhibition of aggregation [2] | nuclei count [2] | inhibition [3] | nuclei count [3] | fluorescence slope [4] | NADPH fluorescence slope [5] | slope [6] | inhibition [7] | inhibition [8] |
| --- | --- | --- | --- | --- | --- | --- | --- | --- | --- | --- | --- |
| COc1ccc(-n2ncc3c(=O)n(CC(=O)OCc4ccccc4)cnc32)cc1 | 506 | 5.2% (inactive) | -19.6% (inactive) | 94.6% | -26% (inactive) | 101% | -0.377 (inactive) | -4.4e-05 (inactive) | 0.00543 (inactive) | -0.623% (inactive) | 3.88% (inactive) |
| COC(=O)c1ccc(NC(=O)C(C)N2C(=O)c3ccccc3C2=O)cc1 (centres undefined) | 593 | -1.8% (inactive) | -7.5% (inactive) | 103% | -39.9% (inactive) | 108% | -0.614 (inactive) | 5.9e-06 (inactive) | 0.0058 (inactive) | -2.42% (inactive) | 3.26% (inactive) |
| Cc1nc2sc(C(c3cccc(F)c3)N3CCCCC3)c(O)n2n1 (centres undefined) | 223 | -2.8% (inactive) | -5.5% (inactive) | 95.8% | -5.7% (inactive) | 120% | -0.538 (inactive) | 7.3e-06 (inactive) | 0.00555 (inactive) | 1.92% (inactive) | 19.2% (inactive) |
| c1ccc(-n2ncc3c(N4CCCCC4)ncnc32)cc1 | 655 | -3.9% (inactive) | -2.1% (inactive) | 108% | -21.5% (inactive) | 118% | -0.574 (inactive) | -3.8e-05 (inactive) | 0.0073 (inactive) | 49.8% (inactive) | 10.6% (inactive) |
| O=C(OCCN1C(=O)c2ccccc2C1=O)c1ccc(S(=O)(=O)N2CCCCCC2)cc1 | 390 | -9.2% (inactive) | -7.2% (inactive) | 95.1% | -10.3% (inactive) | 108% | -0.605 (inactive) | -2.9e-05 (inactive) | 0.00625 (inactive) | 19.6% (inactive) | 12.1% (inactive) |
| Cc1ccc(NC(=O)CN(c2ccc3c(c2)OCO3)S(=O)(=O)c2c(C)n[nH]c2C)cc1 | 768 | -12.5% (inactive) | -29.4% (inactive) | 108% | -39.7% (inactive) | 101% | -0.42 (inactive) | -5.2e-05 (inactive) | 0.00614 (inactive) | 6.09% (inactive) | 17.9% (inactive) |
| O=C(Nc1ccc(Br)cc1F)c1sccc1-n1cccc1 | 616 | -12.7% (inactive) | -18.9% (inactive) | 103% | -10.6% (inactive) | 110% | -0.397 (inactive) | -3.4e-05 (inactive) | 0.00385 (inactive) | -1.64% (inactive) | -17.5% (inactive) |
| O=C(NCCO)c1cc2ccccc2cc1O | 489 | -8.2% (inactive) | 23.4% (inactive) | 85.8% | -92.3% (inactive) | 109% | -0.47 (inactive) | -2.1e-05 (inactive) | 0.00658 (inactive) | -5.48% (inactive) | -4.78% (inactive) |
| Cc1cc(NC(=O)CSc2nc(CCC3CCCC3)nc3ccccc23)no1 | 400 | 3.5% (inactive) | -13.6% (inactive) | 113% | -41% (inactive) | 90% | -0.449 (inactive) | 4e-06 (inactive) | 0.00867 (inactive) | 8.39% (inactive) | 27.2% (inactive) |
| Cc1ccc(Nc2nc(CSc3nnc(-c4cccs4)o3)cs2)cc1 | 444 | -0.2% (inactive) | 31.6% (inactive) | 110% | 16.3% (inactive) | 113% | -0.408 (inactive) | -1.4e-05 (inactive) | 0.00487 (inactive) | -22% (inactive) | -60.6% (inactive) |
| Cc1cc(C(=O)NCCCN2CCN(C3CCCCC3)CC2)n(-c2ccccc2)n1 | 685 | -2.2% (inactive) | -2.4% (inactive) | 101% | -70.3% (inactive) | 114% | -0.588 (inactive) | -2.7e-05 (inactive) | 0.00679 (inactive) | -18.1% (inactive) | 17.8% (inactive) |
| COc1cc(NC2=CC(=O)CC(C)(C)C2)cc(OC)c1 | 346 | 7.5% (inactive) | -8.1% (inactive) | 110% | -3.1% (inactive) | 103% | -0.373 (inactive) | 6.9e-06 (inactive) | 0.00551 (inactive) | -4.89% (inactive) | -12.1% (inactive) |
| CCOC(=O)N1CCN(S(=O)(=O)c2ccc(OCC)c(C)c2)CC1 | 604 | -11.1% (inactive) | -7.7% (inactive) | 106% | 8.2% (inactive) | 102% | -0.625 (inactive) | -3.8e-06 (inactive) | 0.00615 (inactive) | 0.885% (inactive) | 11.9% (inactive) |
| CN(CCCNC(=O)c1cn(C)c2ccc(S(=O)(=O)N(C)C)cc2c1=O)c1ccccc1 | 596 | -4.5% (inactive) | -18.9% (inactive) | 37.6% | 39.4% (inactive) | 94.2% | -0.582 (inactive) | -7.6e-06 (inactive) | 0.00499 (inactive) | 15.4% (inactive) | 7.91% (inactive) |
